# Source: PubChem BioAssay (NCI)
# Compounds without any hit were thinned out: in the full panel of roughly 83,000, 20% have a hit.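 Negative percent growth values reflect cell death: -40 means 40% of the cells present at the start died, and -100 means all died.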 A number with no mark means an inactive call. Active and inactive are the calls of the source. The calls were made as follows: active = growth percent below 10; inactive = the rest.
# Legend:
# Assay in all cases: NCI-60 one-dose screen, 48 h (100 = growth as untreated, 0 = no growth, -100 = all killed)
# NCI-H23 lung = conditions: 10 µM unless noted
# NCI-H226 lung = conditions: 10 µM unless noted
# NCI-H322M lung = conditions: 10 µM unless noted
# NCI-H460 lung = conditions: 10 µM unless noted
# HOP-92 NSCLC = conditions: 10 µM
# NCI-H522 lung = conditions: 10 µM
# A549/ATCC NSCLC = conditions: 10 µM unless noted
# 786-0 renal = conditions: 10 µM unless noted
# COLO 205 colon = conditions: 10 µM unless noted
# DU-145 prostate = conditions: 10 µM unless noted
# K-562 leukemia = conditions: 10 µM unless noted
# MALME-3M melanoma = conditions: 10 µM unless noted
# MDA-MB-231 breast = conditions: 10 µM unless noted
# RXF 393 renal = conditions: 10 µM unless noted
# SF-268 CNS = conditions: 10 µM unless noted
# SF-295 CNS = conditions: 10 µM unless noted
# SF-539 CNS = conditions: 10 µM unless noted
# UACC-257 melanoma = conditions: 10 µM unless noted
# M14 melanoma = conditions: 10 µM unless noted
Structure (SMILES),growth (NCI-H23 lung),growth (NCI-H226 lung),growth (NCI-H322M lung),growth (NCI-H460 lung),growth (HOP-92 NSCLC),growth (NCI-H522 lung),growth (A549/ATCC NSCLC),growth (786-0 renal),growth (COLO 205 colon),growth (DU-145 prostate),growth (K-562 leukemia),growth (MALME-3M melanoma),growth (MDA-MB-231 breast),growth (RXF 393 renal),growth (SF-268 CNS),growth (SF-295 CNS),growth (SF-539 CNS),growth (UACC-257 melanoma),growth (M14 melanoma)
COc1ccc(-c2nc(Nc3nc4ccccc4[nH]3)nc(N)c2C#N)cc1,100%,85.4%,111%,109%,88.6%,92.5%,106%,102%,81.4%,108%,97.2%,106%,91.9%,134%,99%,114%,97.2%,108%,99.5%
Cc1c(Cc2ccccc2)c(=O)oc2c(C)c(OCC(=O)n3nc(C#N)cc3N)ccc12,96.5%,96.2%,93.6%,106%,89.1%,79.4%,106%,97%,107%,104%,102%,99.5%,103%,119%,97.1%,94.7%,99.3%,105%,96.3%
c1cc(C2CCCCC2)ccc1OCCCCCCN1CCNCC1,42.3%,81.9%,82%,-7.36% (active),6.55% (active),77.7%,36.5%,58.3%,-52.2% (active),17.9%,-42.1% (active),52.7%,33.4%,32%,54.5%,73.1%,32.4%,73.1%,40.3%
Cc1nc(NC(=S)Nc2ccc(F)cc2)sc1C(=O)NNC(=S)Nc1ccc(F)cc1,38%,60.7%,86.8%,70.2%,19.7%,33.9%,66.2%,18.9%,85.9%,82%,51.4%,125%,77.9%,94%,92.4%,40.6%,93.8%,82.1%,51%
O=Nc1c(-c2c(O)[nH]c3cc(Br)ccc23)[nH]c2ccccc12,-80.8% (active),-39.4% (active),16.6%,-72.8% (active),14.4%,-29% (active),-61.9% (active),6.13% (active),-100% (active),-88.8% (active),-64.1% (active),61.6%,9.57% (active),-62.6% (active),-61% (active),-26.2% (active),-44.8% (active),-78.8% (active),31.1%
CCC(CCCN1C(=O)c2ccccc2C1=O)Nc1cc(OC)cc2c(C)ccnc12 (stereo not given),117%,88.2%,104%,114%,72.4%,91.8%,103%,95.9%,104%,86.7%,72.4%,111%,81.1%,-10.2% (active),113%,93.3%,76.5%,88.6%,
CC(=O)Nc1ccc(C(=O)/C=C/c2ccc(N(C)C)cc2)cc1,93.9%,96.9%,106%,97.6%,101%,76.6%,93.9%,96.7%,106%,98.2%,98.2%,88.9%,104%,99.1%,93.7%,99%,106%,95.5%,99.4%
Nc1cc2c(cc1Br)[nH]c(=O)c1ccccc12,54.4%,54.8%,83.8%,38.4%,35%,43%,29.3%,58.6%,68.1%,27.8%,40.7%,26.3%,32%,22%,51.3%,74.8%,110%,45.8%,22%
CC1C(=O)CCCC1=O,113%,121%,99.4%,120%,106%,90.9%,102%,103%,114%,124%,103%,98.4%,101%,134%,112%,104%,98.9%,108%,111%
COC(=O)c1ccc2[nH]c(O)c(C(=Nc3ccc(N(C)C(=O)CN4CCN(C)CC4)cc3)c3ccc([N+](=O)[O-])cc3)c2c1,57.3%,55.8%,41.9%,48.5%,63.6%,34.3%,72.8%,33.1%,43.8%,47.3%,1.99% (active),-1.29% (active),70.2%,33.9%,45.3%,55.2%,38.9%,85.4%,32.1%
CCc1c(C)c2ccc(OCC(=O)N=Nc3c(O)[nH]c4ccccc34)c(C)c2oc1=O,5.58% (active),12.4%,-14.2% (active),-46.7% (active),29.7%,-9.85% (active),30.2%,-22.9% (active),31.4%,7.92% (active),4.73% (active),42.5%,0.841% (active),35.7%,18.4%,-9.71% (active),85%,28.2%,3.57% (active)
COc1cc(OC)c2c(=O)cc(-c3ccccc3)oc2c1,106%,101%,93.2%,104%,54.9%,82.8%,96.7%,49%,117%,111%,98.4%,97.2%,97%,99.8%,104%,93.8%,108%,97.8%,
O=C1/C(=C/c2ccc(Cl)cc2)CCC/C1=C\c1ccc(Cl)cc1,70.7%,104%,99.6%,97.7%,74.4%,83%,65.7%,91.3%,73.3%,91.7%,67.9%,90.5%,95.6%,56.4%,84.1%,94.5%,88.1%,81.5%,69.7%
COc1cccc2c1n([O-])c1cccc(OC)c1[n+]2=O,58.8%,97.8%,107%,47.8%,94.3%,53.5%,70.6%,84.2%,97.6%,60.9%,37.6%,89.2%,95.7%,-35.3% (active),62%,120%,68.4%,71%,96%
Clc1ccc(N/N=C(/c2ccccc2)c2ccccn2)nc1,29.7%,27.1%,39.8%,28.8%,51%,60.8%,32%,37.6%,25%,42%,15.5%,50.5%,30.7%,74.6%,37.8%,41.2%,41.3%,13.4%,28.9%
COc1cc2c(/C=C3\C(=O)Nc4ccc(Br)cc43)c(Cl)n(C)c2cc1C,20.6%,45.1%,17.2%,8.86% (active),-4.95% (active),-3.92% (active),24%,-17.3% (active),6.03% (active),17.5%,6.73% (active),21.9%,7.42% (active),-23.9% (active),29.6%,9.82% (active),7.51% (active),28.8%,
c1ccc(C(=NNc2nc3ccccc3o2)c2ccccn2)nc1,10.8%,-2.97% (active),13.3%,3.05% (active),34.4%,20.9%,6.29% (active),6.88% (active),18%,20.3%,10.9%,19.5%,29.7%,16.4%,7.72% (active),0.423% (active),2.62% (active),-1.59% (active),-4.91% (active)
